Sampled rows, rich in hits. Any-hit rate of the full collection: about 11%.
NPR1 antag: human Npr1 receptor antagonism. P16066. HEK293 hNpr1 GloSensor cGMP, ANP-stimulated luminescence. Potency, µM (titrated, usually from 46.3 µM), inactives show at the highest dose activity change, negative = inhibition, actives largely listed as inhibitors. 76,000 tested, 1.6% active; calls by dose curve; note: % is set by controls: 0 for no effect and ±100 for the full control effect; nearly all actives have a fitted effect of over 60% in size
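Compound pre-incubated 30 min at room temperature on GloSensor-loaded HEK293 cells stably carrying hNpr1 and the pGS-40F cGMP biosensor. Stimulation uses hNppA at 0.1 nM final; luminescence is taken at baseline and 20 min post-agonist.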
FLuc inh-1: Photinus pyralis luciferase inhibition | P08659 | purified P. pyralis luciferase, luminescence, biochemical | Potency, µM (top dose mostly 115 µM), hits mostly inhibitors | 76,000 tested, 2.5% active; note: % is set by controls: 0 for no effect and ±100 for the full control effect; nearly all actives have a fitted effect of over 65% in size
Target sequence (P08659 whole entry, looked up): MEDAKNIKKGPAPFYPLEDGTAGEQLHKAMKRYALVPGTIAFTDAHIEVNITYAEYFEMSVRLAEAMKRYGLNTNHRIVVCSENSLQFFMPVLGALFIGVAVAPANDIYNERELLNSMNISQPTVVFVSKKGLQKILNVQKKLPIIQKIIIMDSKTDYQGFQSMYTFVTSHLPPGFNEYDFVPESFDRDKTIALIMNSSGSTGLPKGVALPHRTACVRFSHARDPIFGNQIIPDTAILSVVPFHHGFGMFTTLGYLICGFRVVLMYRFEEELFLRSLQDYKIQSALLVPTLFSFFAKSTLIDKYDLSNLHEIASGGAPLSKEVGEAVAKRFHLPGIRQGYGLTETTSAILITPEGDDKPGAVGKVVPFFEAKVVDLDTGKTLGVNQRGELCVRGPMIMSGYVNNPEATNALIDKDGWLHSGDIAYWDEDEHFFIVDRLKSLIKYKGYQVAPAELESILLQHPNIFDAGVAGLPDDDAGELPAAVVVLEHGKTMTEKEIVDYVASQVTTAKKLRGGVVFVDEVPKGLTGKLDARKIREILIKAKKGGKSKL
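Purified 10nM P. pyralis luciferase with 10uM D-luciferin and 10uM ATP in 50mM Tris acetate pH 7.5, 10mM Mg acetate, 0.01% Tween-20, 0.05% BSA. qHTS titration; luminescence read by CCD imager.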
3T3 cytotox: cytotoxic compounds in NIH 3T3 cells; NIH 3T3 viability, CellTiter-Glo ATP luminescence, 48-72 h; 94,000 tested, 4.3% active; Potency, µM (top dose mostly 96.7 µM), inactives show top-dose activity change, negative = cytotoxicity, hits mostly inhibitors; note: % is set by controls: 0 for no effect and ±100 for the full control effect; nearly all actives have a fitted effect of over 55% in size
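Cells were seeded at 400 per well, treated with pin-transferred compound, and kept 48 or 72 hr at 37 °C before CellTiter-Glo addition and luminescence imaging of cellular ATP.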
HEK293 tox: HEK 293 cell cytotoxicity. 94,000 tested, 6.6% active. Potency, µM (doses to about 115 µM), inactives show at the highest dose activity change, negative = cytotoxicity, most hits filed as inhibitors. HEK 293 viability, ATP luminescence (CellTiter-Glo), 48-72 h; note: % is set by controls: 0 for no effect and ±100 for the full control effect; nearly all actives have a fitted effect of over 60% in size
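CellTiter-Glo luminescence (cellular ATP) was read after 48 or 72 hr of compound exposure at 37 degree Celsius. Cells were HEK 293 plated at 250 cells/well.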
FLuc SDR no ATP: binders stabilizing firefly luciferase, without ATP; 1,300 tested, 7.8% active; shares compounds with FLuc inh-1; Potency, µM (top dose mostly 32.7 µM), for inactives: at the top dose activation (signal gain), hits mostly activators; Purified FLuc-C-HiBiT, Nano-Glo HiBiT luminescence, no ATP; AID 1963318; note: nearly all actives have a fitted effect of over 55% in size
FLuc SDR ATP: stabilizes firefly luciferase with ATP present. shares compounds with FLuc inh-1. purified FLuc-C-HiBiT + ATP, HiBiT complementation luminescence. Potency, µM (series often up to 32.7 µM), inactives show top-dose activation (gain of signal), usual class: activators. 1,300 tested, 8.7% active. AID 1963319;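 note: signal reports ligand binding via conformational change of the enzyme rather than luciferase catalysis; % of control where 0% means no effect; nearly all actives have a fitted effect of over 55% in size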
FLuc inh-2: firefly luciferase enzyme inhibition; purified FLuc-C-HiBiT enzyme, luciferin luminescence; shares compounds with FLuc inh-1; Potency, µM (highest dose often 32.7 µM), inactives show at the highest dose activity change, negative = inhibition, actives largely listed as inhibitors; 1,300 tested, 42% active; note: % is set by controls: 0 for no effect and ±100 for the full control effect; nearly all actives have a fitted effect of over 70% in size
Npr1 antag conf: hNpr1 antagonism, confirmation assay; 1,400 tested, 76% active; shares compounds with NPR1 antag; Potency, µM (highest dose often 57.6 µM), without a hit: top-dose activity change, negative = inhibition, actives largely listed as inhibitors; HEK293 hNpr1 cGMP GloSensor luminescence, ANP-stimulated; calls by dose curve; note: nearly all actives have a fitted effect of over 70% in size
NPR2 antag: selectivity test of Npr1 antagonists against human Npr2; Potency, µM (series often up to 57.6 µM), without a hit: top-dose activity change, negative = inhibition, hits mostly inhibitors; HEK293 hNpr2 GloSensor cGMP luminescence, CNP-stimulated; 1,400 tested, 67% active; shares compounds with NPR1 antag; calls by dose curve; note: nearly all actives have a fitted effect of over 70% in size
FLuc counter: inhibits firefly luciferase, false Npr1 antagonist flag. Potency, µM (series often up to 57.6 µM), without a hit: at the highest dose activity change, negative = inhibition, most hits filed as inhibitors. shares compounds with NPR1 antag. 1,400 tested, 0.7% active. purified FLuc enzyme, luminescence, Km substrate. AID 1347047; note: 0% is about no effect
GloSensor cGMP: reduces cGMP signal in GloSensor control cells; shares compounds with NPR1 antag; HEK293 GloSensor cGMP, SNP-stimulated, luminescence; Potency, µM (titrated, usually from 57.6 µM), for the others: at the top dose activity change, negative = inhibition, most hits filed as inhibitors; 1,400 tested, 69% active; AID 1347051; calls by dose curve; note: % is set by controls: 0 for no effect and ±100 for the full control effect; nearly all actives have a fitted effect of over 70% in size
* hit, by the source's call; i = inactive; ? = inconclusive; · = no result given; [ ] = dose if it differs, or a comment. Unless noted, calls come from the whole dose curve; as a rule, active = well fitted curve in the direction sought with a large enough effect; inconclusive = small, poorly fitted or top-dose-only effect, or another doubt; inactive = no such curve, though single readings can be large; an effect the other way counts as inactive or inconclusive. Potency is the fitted concentration of half-maximal effect.

SMILES | NPR1 antag | FLuc inh-1 | 3T3 cytotox | HEK293 tox | Npr1 antag conf | NPR2 antag | FLuc counter | GloSensor cGMP | others
CC(C)CC(=O)N1[C@H]2CC[C@@H]1c1cnc(-c3ccc(F)cc3)nc1C2 | 13µM* | i | ? | 20µM* | 24µM* | 24µM* | 3% | 19µM*
CCn1nccc1C(=O)N1[C@H]2CC[C@@H]1c1cnc(-c3ccc(F)cc3)nc1C2 | 6.3µM* | i | ? | ? | 11µM* | 12µM* | 2% | 11µM*
COc1ccc(C(=O)N2CCC3(CC2)c2nccn2-c2ccccc2CN3C)cc1 | 2% | i | i | -3% | · | · | · | ·
O=[N+]([O-])c1cnc(N2CC3CCC(C2)N3CC(F)(F)F)nc1 | · | · | -4% | 0% | · | · | · | ·
CC(C)C(=O)N1[C@H]2CC[C@@H]1c1cnc(-c3ccc(F)cc3)nc1C2 | 22µM* | i | -28% | ? | 19µM* | 22µM* | 1% | 19µM*
O=C(C1CCCC1)N1[C@H]2CC[C@@H]1c1cnc(-c3ccc(F)cc3)nc1C2 | 10µM* | i | -11% | 16µM* | 8.6µM* | 12µM* | -1% | 8.6µM*
COCC(=O)N1[C@H]2CC[C@@H]1c1cnc(-c3ccc(F)cc3)nc1C2 | 1% | i | -13% | ? | · | · | · | ·
CN1Cc2ccccc2-n2ccnc2C12CCN(C(=O)C1(c3ccccc3)CC1)CC2 | ? | i | -5% | ? | ? | ? | -1% | 14%
COc1cc2c(cc1Oc1ccccc1)NC(=O)C21CCN(Cc2cccc(O)c2)CC1 | ? | i | 22µM* | ? | 40µM* | ? | 2%[86.2 µM] | 31µM*
c1nc(N2C[C@@H](c3ccc4c(c3)OCO4)[C@@H]3[C@H]2C2CCN3CC2)c2[nH]cnc2n1 | 0% | i | -10% | -6% | · | · | · | · | FLuc SDR no ATP=13%;FLuc SDR ATP=10%;FLuc inh-2=3%
COc1cc2c(cc1OCc1ccccc1)NC(=O)C21CCN(c2ccccn2)CC1 | ? | i | -21%[138 µM] | ? | ? | ? | -3%[86.2 µM] | ?
COc1ccc(CC(=O)N2CCC3(CC2)c2nccn2-c2ccccc2CN3C)cc1 | ? | i | ? | -7% | ? | ? | 1% | 0%
CC(C)CN1Cc2ccccc2-n2ccnc2C12CCN(C(=O)c1ccccn1)CC2 | 1% | i | -15% | ? | · | · | · | ·
Cn1cc(C(=O)N2[C@H]3CC[C@@H]2c2cnc(-c4ccc(F)cc4)nc2C3)cn1 | 0% | i | -23% | ? | · | · | · | ·
CCc1cnc(N2CCC3(CC2)C(=O)Nc2cc(OCc4ccccc4)c(OC)cc23)nc1 | -1% | i | ? | ? | · | · | · | ·
O=C(c1ccccc1)N1C[C@@H]2C[C@H](C1)c1c(-c3ccc(Cl)cc3)ccc(=O)n1C2 | 3%[70.6 µM] | i | -1%[174 µM] | -22%[172 µM] | · | · | · | ·
O=S(=O)(NC[C@H]1C[C@@H]2CCN1C[C@@H]2CN1CCN(c2ccccn2)CC1)c1cccs1 | 0% | i | -24% | -15% | · | · | · | ·

Bioassay records: PubChem BioAssay, National Center for Advancing Translational Sciences (NCATS)
